Screening results from PubChem BioAssay.
This is a sample that favours compounds with a hit; in the whole collection about 4.3% have one here.
SW480 rerep: DNA re-replication induction in SW480 cells | AID 624297 | SW480 DNA re-replication, Hoechst DNA content imaging, 48 h | 340,000 tested, 1.8% active | Potency, µM (titrated, usually from 46.1 µM), inactives show top-dose re-replication activation, usual class: activators; also: potency is read from the fitted curve at half-maximal effect; % of control where 0% means no effect; nearly all actives have a fitted effect of over 55% in size
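Cells (250 per well) received 23 nL compound or DMSO by pin tool and were kept 48 hr at 37 C, 5% CO2. Nuclei were then stained with Hoechst for 40 min and scanned for DNA content.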
MCF10A rerep: DNA re-replication induction in MCF 10a cells; AID 624296; 350,000 tested, 2.9% active; MCF 10A DNA re-replication, Hoechst nuclear intensity, 48 h; Potency, µM (highest dose often 46.1 µM), without a hit: top-dose activity, positive = re-replication, hits mostly activators; also: potency is read from the fitted curve at half-maximal effect; % of control where 0% means no effect; nearly all actives have a fitted effect of over 50% in size
Giardia killer: Giardia lamblia killing | Giardia lamblia trophozoite viability | activity change, % at 7.66 µM, hits read low | 340,000 tested, 0.15% active | AID 540267; in the data active = activity change below about -80%; inconclusive = between about -30% and that limit;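 also: parasites exposed to compound for two days anaerobically before the ATP read; % is scaled to controls: 0 for no effect and ±100 for the full control effect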
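Compounds were tested on trophozoites seeded at 100 cells/well and held 48 hrs at 37 deg C anaerobically. An ATP-based luminescent kit measured the remaining live cells.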
uPA surface inh: blocks generation of uPA at the cell surface; Potency, µM (highest dose often 38.3 µM), without a hit: top-dose activity change, negative = inhibition, actives largely listed as inhibitors; AID 540303; 330,000 tested, 0.31% active; cell surface uPA generation assay, qHTS; active = well fitted inhibition curve with a large enough effect; inconclusive = small, poorly fitted or top-dose-only effect; inactive = no such curve, though single readings can be large or run the other way; tested in mouse RAW 264.7 cells; also: potency is read from the fitted curve at half-maximal effect; % is scaled to controls: 0 for no effect and ±100 for the full control effect; nearly all actives have a fitted effect of over 55% in size
Starred values were filed as active, the others as inactive; ? = inconclusive; · = no result given; [ ] = another dose, or the depositor's remark. Unless noted, calls follow the shape of the dose curve; as a rule, active = well fitted activation curve with a large enough effect; inconclusive = small, poorly fitted or top-dose-only effect; inactive = no such curve, though single readings can be large or run the other way.

SMILES	SW480 rerep	MCF10A rerep	Giardia killer	uPA surface inh
Nc1nnc(CCCCCc2nnc(N)s2)s1	1.46µM*	10.7%	10.9	5.0%
COC(=O)c1c(NC(=O)CCCOc2ccc(C(C)(C)C)cc2)sc2c1C(C(=O)OC)CC2 (configuration not stated)	·	·	-5.2	·
Cc1ccc(S(=O)(=O)c2cc3c(=O)n4ccccc4nc3n(C)c2=N)cc1C	-6.8%	4.11µM*	-12.0	-1.6%
CCN(CC)CC(=O)Nc1ccc(/C(C)=N/NC2=NCCN2)cc1	18.4µM*	23.1µM*	-11.5	-3.1%
COc1ccc(/C=C/c2c([N+](=O)[O-])c(=O)n(C)c(=O)n2C)c(OC)c1	-0.7%	19.3%	8.2	-8.5%
CCCCNC(=S)NNC(=O)CCn1nc(C)c(Br)c1C	8.2µM*	6.1%	-5.6	·
Cc1ccc(NC(=O)CSc2nc(C)c(C)c(C)n2)cc1S(=O)(=O)N1CCOCC1	3.3%	0.1%	-11.7	4.5%
CC(C)NC(=O)c1ccc(C2SCC(=O)N2Cc2ccccc2)cc1 (configuration not stated)	11.0%	7.31µM*	12.5	2.6%
O=S(=O)(c1ccc2ncccc2c1)N1CCN(c2nc(-c3cccs3)nc3ccccc23)CC1	·	·	-9.4	·
COc1ccc(C2CC(c3ccccc3)=NN2c2ccc(S(N)(=O)=O)cc2)cc1OC (configuration not stated)	23.1µM*	16.4µM*	-12.6	4.7%
CCOCCCn1c(=N)c(S(=O)(=O)c2ccccc2)cc2c(=O)n3cc(C)ccc3nc21	5.8µM*	8.2µM*	13.3	4.7%
CCOC1=C(C#N)CC2(CC1)c1ccccc1-c1ccccc12	-3.6%	?	-6.1	-3.6%
Nc1ccc2nn(-c3cccc4ccccc34)nc2c1	18.4µM*	9.2µM*	0.1	-2.2%
Cc1ccc(NC(=O)c2cc(N(C)C)ccc2[P+](=O)O)cc1	?	11.6µM*	-6.0	-0.8%
CCCS(=O)(=O)NCc1cn2cccc(C)c2n1	10.3µM*	2.59µM*	-0.4	0.1%
O=C(COc1ccccc1)Nc1cccc(-c2ccc(N3CCOCC3)nn2)c1	-0.6%	0.0%	?	-9.5%
COc1ccccc1[C@@H]1C(c2ccccc2)=NN(c2ccccc2)[C@H]1C(=O)N1CCOC1=O	?	?	8.1	-9.9%
CCN(C[C@H]1N[C@@](C)(C(=O)OC)[C@H]2C(=O)N(Cc3ccccc3)C(=O)[C@@H]12)C(=O)C1CCCCC1	1.46µM*	-4.9%	-1.5	3.6%
CCc1nnc(NC(=O)CCS(=O)(=O)c2ccccc2)s1	18.4µM*	14.6µM*	-0.7	-0.2%
COc1cc([C@@H]2c3cc4c(cc3[C@H](O)[C@H]3COC(=O)[C@@H]23)OCO4)cc(OC)c1OC	·	·	5.3	·
c1ccc2c(CCNc3ncnc4nc[nH]c34)c[nH]c2c1	?	?	19.2	2.82µM*
O=C(/C=C/c1cccc(Cl)c1)c1ccc([N+](=O)[O-])o1	1.46µM*	2.31µM*	-1.5	?
COc1ccccc1NS(=O)(=O)c1cc(C(=O)N2CCN(C/C=C/c3ccccc3)CC2)ccc1C	4.3%	-0.4%	-7.5	3.98µM*
C=CCN1C(=O)C(CC(=O)O)S/C1=N/N=C/c1ccc(N(CC)CC)cc1 (configuration not stated)	-9.3%	-4.8%	1.9	-16.2%
COc1ccc(CCn2c(=N)c(C(=O)NCC3CCCO3)cc3c(=O)n4ccccc4nc32)cc1OC (configuration not stated)	?	2.7%	15.3	?
SMILES	SW480 rerep	MCF10A rerep	Giardia killer	uPA surface inh
Cc1nc2ccccc2c(=O)n1/N=C/c1ccc2ccccc2c1O	16.4µM*	2.4%	22.8	-17.5%
O=C(OCc1ccc(O)cc1)c1c(-c2ccsc2)oc2ccc(N3CCOCC3)cc12	20.6µM*	20.6µM*	-13.4	-7.4%
CN(C(=O)c1ccc(OCC=C(c2ccccc2)c2ccccc2)cc1)c1ccccc1I	·	·	-24.3	·
N#Cc1ccsc1NC(=O)CN1CCCCCC1	-8.7%	2.2%	-6.3	7.0%
CCOc1ccc(S(=O)(=O)NCCC(=O)N2CCN(c3ccc(OC)cc3)CC2)cc1	-2.5%	-10.3%	-0.2	-3.7%
C[C@@H](c1ccccc1)N1C[C@H]2CCCN2c2cc(Br)ccc2S1(=O)=O	16.4µM*	7.31µM*	-16.2	?
Cc1ccc2oc(C(=O)N(C)Cc3ccon3)c(C)c2c1	-6.5%	-2.7%	-23.1	?
Cc1nnc(SCC(=O)Nc2nccs2)n1N	?	0.1%	33.3	1.2%
Cc1cccn2c(=O)c3cc(C(=O)NCc4ccco4)c(=N)n(CCc4ccccc4)c3nc12	18.4µM*	2.91µM*	14.9	-4.9%
C[n+]1cccc2cccc([O-])c21	-6.6%	-0.6%	17.0	7.9%
CCN(CC)C(=O)Nc1ccc(OC[C@H](O)CNC(C)(C)C)c(C(C)=O)c1	-0.6%	1.4%	·	·
N#CCC(=O)Nc1nc(-c2ccc3c(c2)OCCO3)cs1	?	23.1µM*	12.5	-19.8%
COc1cc(/C=C/C(=O)c2ccc([N+](=O)[O-])o2)ccc1O	0.058µM*	?	-11.8	?
COC(=O)c1sc(NC(=O)c2ccc3c(c2)OCO3)c(C#N)c1C	-2.3%	-1.7%	-7.2	2.3%
CCCCCCn1ccc(=N)cc1	-4.6%	2.4%	2.3	-16.0%
Cc1cc(=O)n2ccccc2c1C#N	-9.7%	-4.0%	4.7	·
CCOc1ccc(C(=O)NC2CCN(C(=O)Nc3ccc(F)cc3)CC2)cc1	-1.0%	-2.4%	0.6	0.6%
COc1ccc(NC(=O)C(=O)N/N=C\c2ccc(CNC(=O)C(=O)Nc3ccc(C)c(C)c3)o2)c(OC)c1	2.91µM*	?	22.5	2.4%
Cc1ccc2cc3c(NC(=O)c4ccco4)nn(CC(C)C)c3nc2c1	9.2µM*	?	2.7	1.7%
Nc1ccc2cc3ccc(N)cc3nc2c1	-13.7%	-21.0%	·	·
CN1CCC(Oc2ccccc2Sc2ccc(C(F)(F)F)cc2)CC1	?	8.2µM*	14.9	4.5%
CCOC(=O)N1CCN(C(=O)c2cc3n(n2)C(C(F)(F)F)CC(c2ccc4c(c2)OCO4)N3)CC1 (configuration not stated)	-6.8%	0.4%	4.3	0.4%
O=C(/C=C/c1ccccc1)NC(NC(=S)Nc1ccc(Cl)cc1Cl)C(Cl)(Cl)Cl (configuration not stated)	?	11.6µM*	9.1	-8.6%
CSCCC(NS(=O)(=O)c1cccc(C(F)(F)F)c1)C(=O)N1CCN(C(=O)c2ccco2)CC1 (configuration not stated)	-9.3%	-6.6%	-4.6	-28.4%
c1ccc(C2=NN(c3ccccc3)CC2)cc1	16.4µM*	20.6µM*	0.7	-11.7%
O=C(NCCCN1CCOCC1)c1ccc(NS(=O)(=O)c2ccccc2)cc1	-4.0%	-11.0%	9.6	-1.5%
COc1ccc(Cl)cc1NC(=O)CN(C)CC(=O)Nc1ccccc1N1CCOCC1	5.17µM*	?	-10.6	-14.8%
